The record followed here is PubChem BioAssay.

The source made the active and inactive calls.

In one assay the target is Albumin (Bos taurus) (UniProt P02769). In words: bovine serum albumin binders on microarray, profiling panel, artefact control for SMM control protein annotation, biochemical, small-molecule microarray, Alexa647 label, 635/667 nm fluorescence (AID 1118).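 Note: score merges 667 nm emission intensity and signal-to-noise per printed compound spot.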 Particulars: BSA-A647 binding, fluorescence 635 nm, higher = more signal.
Sequence of Albumin (Bos taurus) (P02769 whole entry, looked up): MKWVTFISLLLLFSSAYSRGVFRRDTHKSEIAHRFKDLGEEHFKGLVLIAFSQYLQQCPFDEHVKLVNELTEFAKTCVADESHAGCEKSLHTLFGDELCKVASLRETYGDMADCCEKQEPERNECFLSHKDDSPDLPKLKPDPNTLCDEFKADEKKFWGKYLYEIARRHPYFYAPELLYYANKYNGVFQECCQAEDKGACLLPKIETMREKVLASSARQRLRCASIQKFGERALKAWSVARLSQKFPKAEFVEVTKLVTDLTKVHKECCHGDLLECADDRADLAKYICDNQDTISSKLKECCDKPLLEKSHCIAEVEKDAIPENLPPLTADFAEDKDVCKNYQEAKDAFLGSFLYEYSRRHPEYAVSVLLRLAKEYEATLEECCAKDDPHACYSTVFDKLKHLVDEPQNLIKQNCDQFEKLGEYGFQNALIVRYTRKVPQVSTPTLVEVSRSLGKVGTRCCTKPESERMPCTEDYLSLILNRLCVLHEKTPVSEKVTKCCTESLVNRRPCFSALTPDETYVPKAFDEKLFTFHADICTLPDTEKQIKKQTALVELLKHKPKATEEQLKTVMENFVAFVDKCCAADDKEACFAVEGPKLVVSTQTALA
Assay [1] is described as follows: small-molecule microarray binders of probe aXIP, primary screen, biochemical, NeuroSMM set, 635/667 nm fluorescence (AID 1119).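 Note: probe is the protein aXip251-270 applied at 1 µg/mL to compound-printed slides; binding of probe to printed compounds measured as 667 nm fluorescence plus signal to noise.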 The conditions noted are these: higher = more signal, called active from +8 up or from −8 down.
Assay [2] is described as follows: small-molecule binders of probe aNOTCH3, primary screen, biochemical, small-molecule microarray, 635/667 nm fluorescence (AID 1120).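 Note: probe is a biotin-tagged antibody raised against NOTCH3 rather than NOTCH3 protein; score merges spot fluorescence near 667 nm with spot signal to noise.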 The conditions noted are these: higher = more signal.
Assay [3] is described as follows: small-molecule binders of probe aNOTCH2, primary screen, biochemical, small-molecule microarray, 635/667 nm fluorescence (AID 1121).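 Note: score merges feature fluorescence read at 667 nm with its signal to noise.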 The conditions noted are these: higher = more signal.
Assay [4] concerns the target Carbonic anhydrase 2 (Homo sapiens) (UniProt P00918). In words: CAII small-molecule binders, profiling panel, biochemical, small-molecule microarray, Alexa647-labelled CAII (AID 1122). Particulars: CAII-A647 binding fluorescence, higher = more signal.
A short description of assay [5]: COS7 lysate on small-molecule microarray, probe aHis, 635 nm (AID 1123).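 Note: z-score combines 667nm fluorescence intensity with signal-to-noise per printed compound spot.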 The conditions noted are these: COS7 cell lysate, fluorescence, higher = more signal.
Assay [6] is described as follows: compound binding in COS7 lysate, probe aLAP1, primary screen, cell lysate, small-molecule microarray (AID 1124).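 Note: lysate comes from COS7 cells expressing LAP1 and is applied at 0.3 µg/mL; score merges spot fluorescence near 667 nm with signal-to-noise over triplicate slides.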 The conditions noted are these: probe aLAP1, fluorescence, higher = more signal.
The next assay concerns Sam68 (KHDRBS1). In words: Sam68 small-molecule binders, primary screen, biochemical, small-molecule microarray, 635 nm fluorescence (AID 1125).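 Note: score merges 667 nm channel intensity with signal to noise over triplicate slides.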 Particulars: small-molecule microarray binding, higher = more signal.
The subject of assay [7] is Chordin-like protein 2 (CHRDL2). In words: CHRDL2 small-molecule binders, primary screen, biochemical, small-molecule microarray, 635 nm fluorescence (AID 1126).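 Note: printed compound slides probed with Chrdl2 protein at 4 µg/mL for 1 h at 4 C; score merges 667 nm emission intensity with signal to noise over three replicate slides.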 The conditions noted are these: small-molecule microarray binding, fluorescence 635 nm; higher = more signal.
For assay [8], the target named is Concanavalin-A (Canavalia ensiformis) (UniProt P02866). In words: ConA small-molecule binders, primary screen, artefact control for SMM control protein annotation, biochemical, small-molecule microarray, Alexa647 label, 635 nm (AID 1127).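 Note: z combines 667 nm emission intensity with signal-to-noise across three replicate slides.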 Particulars: ConA-A647 binding fluorescence, higher = more signal.
Sequence of Concanavalin-A (Canavalia ensiformis) (P02866 whole entry, looked up): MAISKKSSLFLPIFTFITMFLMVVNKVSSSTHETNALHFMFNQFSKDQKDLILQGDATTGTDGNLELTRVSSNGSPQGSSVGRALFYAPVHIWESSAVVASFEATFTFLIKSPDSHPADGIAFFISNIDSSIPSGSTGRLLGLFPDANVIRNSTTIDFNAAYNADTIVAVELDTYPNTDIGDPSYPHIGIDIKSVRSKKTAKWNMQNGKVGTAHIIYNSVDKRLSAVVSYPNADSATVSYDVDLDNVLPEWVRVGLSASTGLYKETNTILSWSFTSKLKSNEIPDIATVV
Assay [9] can be described thus: anti-His antibody binders, primary screen, artefact control for SMM control protein annotation, biochemical, small-molecule microarray, 635 nm fluorescence (AID 1128).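 Note: score merges feature fluorescence with signal-to-noise for each printed compound spot.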 The conditions noted are these: anti-His Alexa647 antibody binding, higher = more signal.
Assay [10] has as its system Human papillomavirus type 1a E7 protein (residues 1-88). In words: HPV1a E7 small-molecule binders, primary screen, biochemical, small-molecule microarray, residues 1-88, 635 nm (AID 1129). The conditions noted are these: small-molecule microarray binding, fluorescence 635 nm; higher = more signal.
Assay [11] deals with Focal adhesion kinase 1 (Homo sapiens) (UniProt Q05397). In words: small-molecule microarray binders of FAK, primary screen, biochemical, 635/667 nm fluorescence, BSA, DTT (AID 1130).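 Note: composite of spot emission at 667 nm and signal to noise over triplicate slides.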 The conditions noted are these: PTK2 binding, 635 nm fluorescence, higher = more signal.
Sequence of Focal adhesion kinase 1 (Homo sapiens) (Q05397 whole entry, looked up): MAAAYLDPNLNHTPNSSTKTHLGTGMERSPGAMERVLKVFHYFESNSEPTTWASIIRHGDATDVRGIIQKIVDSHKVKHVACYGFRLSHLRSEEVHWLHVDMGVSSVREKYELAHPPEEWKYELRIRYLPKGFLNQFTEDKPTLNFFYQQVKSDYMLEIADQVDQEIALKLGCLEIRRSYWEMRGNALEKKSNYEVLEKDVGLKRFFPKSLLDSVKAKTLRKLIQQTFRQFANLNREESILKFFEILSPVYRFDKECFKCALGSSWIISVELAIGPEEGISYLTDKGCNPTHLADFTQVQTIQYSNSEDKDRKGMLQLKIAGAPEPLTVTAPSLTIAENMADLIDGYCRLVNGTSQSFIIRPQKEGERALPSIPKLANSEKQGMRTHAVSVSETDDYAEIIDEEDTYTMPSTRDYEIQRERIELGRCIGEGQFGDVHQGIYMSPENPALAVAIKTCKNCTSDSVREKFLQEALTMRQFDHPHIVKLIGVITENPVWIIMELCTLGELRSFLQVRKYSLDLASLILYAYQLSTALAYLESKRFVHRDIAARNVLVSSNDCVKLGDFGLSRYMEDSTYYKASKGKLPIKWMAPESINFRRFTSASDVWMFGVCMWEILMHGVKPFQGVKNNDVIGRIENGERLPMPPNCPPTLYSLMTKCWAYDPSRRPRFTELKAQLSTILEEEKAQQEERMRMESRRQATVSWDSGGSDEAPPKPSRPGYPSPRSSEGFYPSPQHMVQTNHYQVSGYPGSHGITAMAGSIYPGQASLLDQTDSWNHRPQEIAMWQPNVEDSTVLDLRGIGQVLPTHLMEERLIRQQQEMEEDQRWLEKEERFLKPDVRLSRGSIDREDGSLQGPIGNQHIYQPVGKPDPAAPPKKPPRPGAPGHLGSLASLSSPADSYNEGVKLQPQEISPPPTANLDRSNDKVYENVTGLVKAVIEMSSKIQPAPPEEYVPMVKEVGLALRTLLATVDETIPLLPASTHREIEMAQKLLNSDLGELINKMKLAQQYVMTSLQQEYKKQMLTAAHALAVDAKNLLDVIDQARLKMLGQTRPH
Assay [12] concerns Fibrinogen (Alexa647-labelled). In words: fibrinogen binders on compound microarrays, profiling panel, artefact control for SMM control-protein annotation, biochemical, small-molecule microarray, 635/667 nm fluorescence (AID 1131).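 Note: z-score merges 667 nm fluorescence with per-spot signal-to-noise over triplicate slides.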 Particulars: fibrinogen-A647 binding fluorescence, higher = more signal.
The target in assay [13] is Follistatin (Homo sapiens) (UniProt P19883). In words: follistatin binders on small-molecule microarrays, primary screen, biochemical, small-molecule microarray, 635/667 nm fluorescence (AID 1132). The conditions noted are these: FST binding, 635 nm fluorescence, higher = more signal.
Sequence of Follistatin (Homo sapiens) (P19883 whole entry, looked up): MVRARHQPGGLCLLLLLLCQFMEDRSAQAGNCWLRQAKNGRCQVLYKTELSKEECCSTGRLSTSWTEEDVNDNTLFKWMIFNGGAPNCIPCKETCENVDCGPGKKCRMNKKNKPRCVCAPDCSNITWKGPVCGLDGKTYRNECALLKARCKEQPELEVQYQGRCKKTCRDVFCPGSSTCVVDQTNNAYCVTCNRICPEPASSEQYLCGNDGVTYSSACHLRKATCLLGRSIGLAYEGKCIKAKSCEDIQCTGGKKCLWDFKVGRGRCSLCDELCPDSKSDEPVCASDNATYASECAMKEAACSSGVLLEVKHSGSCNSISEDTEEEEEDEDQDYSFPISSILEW
Assay [14] addresses Fibroblast growth factor 2 (Homo sapiens) (UniProt P09038). In words: FGF2 binders on small-molecule microarrays, primary screen, biochemical, small-molecule microarray, 635/667 nm fluorescence (AID 1133). Particulars: small-molecule microarray binding, FGF2, fluorescence 635/667; higher = more signal.
A short description of assay [15]: mitochondrial membrane potential change in A549 cells, profiling panel, cell-based, JC-1 fluorescence, basal, 24 h, 100 nL (AID 1138).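 Note: A549 lung adenocarcinoma cells under basal conditions with no added stimulus; test concentration not given here.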 Particulars: higher = more signal.
The next assay has as its system Lefty1. In words: Lefty1 binders on small-molecule microarrays, primary screen, biochemical, small-molecule microarray, 635/667 nm fluorescence (AID 1139). Particulars: small-molecule microarray binding, fluorescence 635/667; higher = more signal.
The subject of assay [16] is wheat germ agglutinin (Triticum aestivum), Alexa647-labelled. In words: wheat germ agglutinin binders on compound microarrays, profiling panel, artefact control for SMM control-protein annotation, biochemical, small-molecule microarray, 635/667 nm fluorescence (AID 1140).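 Note: score merges 667 nm feature emission with signal to noise over triplicate slides.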 Particulars: WGA-A647 binding, 635 nm fluorescence, higher = more signal.
In assay [17] the target is Luciferin 4-monooxygenase (Photinus pyralis) (UniProt P08659). In words: firefly luciferase enzyme inhibitors, primary screen, biochemical, luminescence, purified enzyme, 2006 set (AID 1141).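 Note: cell-free assay with purified firefly luciferase at 100 ng per well in PBS; test concentration not given here.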 The conditions noted are these: SteadyGlo luminescence, 30 min, higher = more signal, called active from +8 up or from −8 down.
Sequence of Luciferin 4-monooxygenase (Photinus pyralis) (P08659 whole entry, looked up): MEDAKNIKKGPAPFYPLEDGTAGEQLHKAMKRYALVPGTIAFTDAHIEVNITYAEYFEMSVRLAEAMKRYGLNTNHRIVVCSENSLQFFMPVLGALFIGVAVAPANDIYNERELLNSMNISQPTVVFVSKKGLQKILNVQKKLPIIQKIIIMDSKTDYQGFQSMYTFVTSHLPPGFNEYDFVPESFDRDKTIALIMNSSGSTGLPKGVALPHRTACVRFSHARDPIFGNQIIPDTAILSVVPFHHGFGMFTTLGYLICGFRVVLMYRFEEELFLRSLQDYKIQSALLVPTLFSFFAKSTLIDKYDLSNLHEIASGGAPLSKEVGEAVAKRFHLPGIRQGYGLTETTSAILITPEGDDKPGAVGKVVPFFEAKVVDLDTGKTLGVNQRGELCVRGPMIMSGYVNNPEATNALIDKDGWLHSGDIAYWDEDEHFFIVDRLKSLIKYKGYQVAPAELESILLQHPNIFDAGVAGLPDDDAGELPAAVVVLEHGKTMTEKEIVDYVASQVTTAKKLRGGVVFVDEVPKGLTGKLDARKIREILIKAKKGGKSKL

Sequence of Fibroblast growth factor 2 (Homo sapiens) (P09038 whole entry, looked up): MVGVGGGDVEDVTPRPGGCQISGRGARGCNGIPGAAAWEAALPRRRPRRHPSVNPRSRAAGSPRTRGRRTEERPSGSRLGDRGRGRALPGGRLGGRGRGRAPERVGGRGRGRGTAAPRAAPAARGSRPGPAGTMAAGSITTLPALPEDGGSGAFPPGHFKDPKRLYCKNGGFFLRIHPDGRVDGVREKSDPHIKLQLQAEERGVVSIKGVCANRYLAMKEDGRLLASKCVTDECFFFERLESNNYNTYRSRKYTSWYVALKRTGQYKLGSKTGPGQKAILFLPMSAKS

Consider `Cc1ccc(S[C@]2(C(=O)NC3CC3)CC(=O)N(Cc3ccccc3)[C@@H]2c2ccc(CO)cc2)cc1`, for which the composite z-score was 0.391 with Albumin (Bos taurus); -0.284 in assay [2]; 0.125 in [3]; 0.27 in [4]; 2.78 in [5]; 0.677 in assay [6]. Also, the composite z-score was -0.664 in the assay on Sam68 (KHDRBS1); -1.49 in assay [7]; -0.788 in [8]; 0.116 in assay [9]; -0.663 in assay [10]; -0.526 in assay [11]. For the same molecule, the composite z-score in [12] was -0.816; in [13] it was -0.432; in assay [14], -0.596; in the assay on Lefty1, -0.663; in [16], 0.222. In assay [1], the composite Z-score is 0.225 (inactive). The z-score was 0.424 in assay [15] and -0.585 (inactive) in assay [17].
On to `COCC1=C2[C@@H](CCc3ccccc3)OB(O)C[C@@H]2[C@@H]2C(=O)N(Cc3ccccc3)C(=O)[C@@H]2C1`, for which the composite z-score with Albumin (Bos taurus) was 0.818; in assay [2] it was -0.102; in assay [3] it was -0.14; in [4], 0.404; in [5], 0.532; in assay [6] it was -0.0804. Besides, the composite z-score in the assay on Sam68 (KHDRBS1) was -0.42; in [7], 0.137; in assay [8] it was -0.777; in [9], -0.0926; in assay [10] it was -0.147; in assay [11], -0.138. In addition, the composite z-score in assay [12] was 1; in [13] it was 0.193; in assay [14], -0.0119; in the assay with Lefty1, 0.261; in assay [16], 0.397. In addition, in [1], the composite Z-score is -0.524 (inactive). The z-score in assay [15] is 0.092; in assay [17], -0.683 (inactive).
Turning to `CC(C)N1C(=O)C[C@@](C(=O)NCc2ccccc2)(c2ccc([N+](=O)[O-])cc2)[C@H]1c1ccc(CO)cc1`, the composite z-score in the assay with Albumin (Bos taurus) is 0.467; in [2] it was -0.186; in [3] it was -0.0617; in [4], 0.702; in [5] it was 2.37; in assay [6], 0.506. Besides, the composite z-score is 1.31 in the assay on Sam68 (KHDRBS1); -0.791 in assay [7]; -0.0974 in [8]; 2.58 in assay [9]; 1 in [10]; 0.159 in assay [11]. Moreover, the composite z-score in [12] is -0.511; in assay [13] it was 0.692; in assay [14], 0.118; with Lefty1, 0.119; in assay [16] it was 0.549. In assay [1], the composite Z-score was 0.0119 (inactive). The z-score in assay [15] was 0.316; in assay [17] it was 0.982 (inactive).
Regarding `COCC(=C=CC[C@H](O)c1ccc(OCCO)cc1)C[C@H](O)c1cc(Cl)cc(Cl)c1O`, the composite z-score with Albumin (Bos taurus) is -0.679; in assay [2], 0.114; in assay [3], -0.122; in assay [4], 0.718; in [5], -1.65; in [6] it was 0.359. The composite z-score is 1.17 in the assay on Sam68 (KHDRBS1); 0.923 in [7]; 0.661 in [8]; 0.773 in assay [9]; 0.907 in assay [10]; -0.427 in assay [11]. For the same molecule, the composite z-score stood at 0.799 in assay [12]; 1.38 in assay [13]; 1.4 in [14]; 1.47 with Lefty1; 0.0552 in assay [16]. Moreover, the composite Z-score in [1] was -0.566 (inactive). The values for the z-score in [15] and in [17] were 0.268 and -0.846 (inactive), respectively.
For the molecule `Cc1ccc(S[C@]2(C(=O)NCCN3CCOCC3)CC(=O)N(Cc3cc(C(F)(F)F)cc(C(F)(F)F)c3)[C@@H]2c2ccc(CO)cc2I)cc1`, the composite z-score in the assay with Albumin (Bos taurus) is 0.59; in assay [2], -0.214; in assay [3], -0.164; in assay [4], 0.661; in [5], 0.373; in [6], -0.0586. The composite z-score was 0.134 in the assay with Sam68 (KHDRBS1); -1.16 in [7]; -0.13 in assay [8]; -1.02 in assay [9]; -0.27 in [10]; 0.414 in assay [11]. Besides, the composite z-score in [12] was -0.46; in assay [13] it was 0.016; in assay [14], -1.13; in the assay on Lefty1, -0.304; in [16], 0.0101. For the same molecule, in assay [1], the composite Z-score was -1.18 (inactive). Besides, the z-score was 0.164 in assay [15] and 1.31 (inactive) in assay [17].
For `C=CC[C@@]1(C(=O)N2CCOCC2)N=C(c2ccc(OCCCO)cc2)O[C@@H]1c1ccccc1N=[N+]=[N-]`, the composite z-score with Albumin (Bos taurus) was 0.872; in [2] it was 0.364; in [3], 0.0753; in assay [4], 0.419; in [5], 2.43; in [6], 1. Besides, the composite z-score with Sam68 (KHDRBS1) was 1.29; in assay [7], -0.142; in assay [8], 1.09; in assay [9], 1.58; in assay [10], 1.24; in assay [11], 0.304. The composite z-score in [12] is 0.752; in assay [13], 1.33; in assay [14], 1.05; in the assay on Lefty1, 0.135; in [16], 1.13. Besides, the composite Z-score in [1] was -0.885 (inactive). In addition, the z-score was 0.0318 in [15] and -11.4 (active) in [17].
